The values that follow come from PubChem BioAssay (NCI).

Some test systems named below: NCI-H23 lung; NCI-H226 lung; NCI-H322M lung; HOP-62 NSCLC; NCI-H460 lung; HOP-92 NSCLC; NCI-H522 lung; A549/ATCC NSCLC; 786-0 renal; COLO 205 colon.
Common to all, as to assay: NCI-60 one-dose screen, 48 h (100 = growth as untreated, 0 = no growth, -100 = all killed)
Details in all cases: 10 µM unless noted

Molecules are shown by their SMILES. This is part of a sample that, as a whole, favours compounds with a hit. Of some 83,000 tested, about 20% had one in any assay.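 Growth was measured after 48 h exposure to one concentration of compound in 96-well plates. Values under 10 count as active.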 A number with no mark means an inactive call. Activity calls are given as the source filed them.

Take `COc1cc(C2CC(c3cc(OC)c(OC)c(OC)c3)=NN2C(C)=O)ccc1OCc1ccc(F)cc1` (stereo not given): the growth in the assay with NCI-H23 lung was 56.7%; in the assay on NCI-H226 lung, 49.8%; in the assay with NCI-H322M lung, 66.1%; in the assay with HOP-62 NSCLC, 74.2%; in the assay with NCI-H460 lung it was 49%; with HOP-92 NSCLC, 17.3%. Further, the growth in the assay on NCI-H522 lung was 42.1%; in the assay on A549/ATCC NSCLC it was 50.8%; in the assay with 786-0 renal, 57.8%; with COLO 205 colon, 58.5%.

Take `C=C1CC[C@@H]2[C@]3(C)COC(c4cn[nH]c4-c4ccc(OC)cc4)O[C@@H]3CC[C@@]2(C)[C@@H]1C/C=C1/C(=O)OCC1O` (stereo not given in full): the growth in the assay with NCI-H23 lung is -12.6% (active); in the assay with NCI-H226 lung, -45% (active); in the assay on NCI-H322M lung it was 32.6%; in the assay with HOP-62 NSCLC, -56.9% (active); with NCI-H460 lung it was -49.6% (active); in the assay with HOP-92 NSCLC, -34.5% (active). For the same compound, the growth is -18.4% (active) with NCI-H522 lung, 7.46% (active) in the assay with A549/ATCC NSCLC, -89.7% (active) with 786-0 renal and -83.1% (active) in the assay on COLO 205 colon.

In the case of `Cc1cc(=O)oc2cc(OCCCOc3ccc(/C=C/C(=O)Nc4ccccc4N)cc3)ccc12`, the growth in the assay with NCI-H23 lung was 45.2%; in the assay on NCI-H226 lung, 18.4%; with NCI-H322M lung it was 54.7%; in the assay with HOP-62 NSCLC, 16.7%; in the assay on NCI-H460 lung it was 14.5%; in the assay with HOP-92 NSCLC, 43.4%. Besides, the growth with NCI-H522 lung is -13.8% (active); in the assay with A549/ATCC NSCLC it was 25.8%; in the assay with 786-0 renal, 26.1%; in the assay on COLO 205 colon it was -53.6% (active).

As for `COc1ccc2nc(Nc3cccc(NC(=O)c4ccc(CN5CCCN(C)CC5)c(C(F)(F)F)c4)c3)ccc2c1`, the growth with NCI-H23 lung was -71.9% (active); in the assay on NCI-H226 lung it was -39.8% (active); with NCI-H322M lung, -86.4% (active); with HOP-62 NSCLC, -47.3% (active); with NCI-H460 lung, 8.75% (active); with HOP-92 NSCLC, -53.1% (active). Besides, the growth in the assay with NCI-H522 lung was -50.7% (active); in the assay on A549/ATCC NSCLC, -24.8% (active); with 786-0 renal, -73.4% (active); in the assay on COLO 205 colon, -31.7% (active).

On to `O=C(O)c1cccc(-c2ccc(/C=N/NC(=O)c3[nH]c4ccc(Br)cc4c3-c3ccccc3)s2)c1`, for which the growth with NCI-H23 lung is 26.4%; with NCI-H226 lung, 57.6%; in the assay with NCI-H322M lung, 58.8%; in the assay on HOP-62 NSCLC, 53.2%; in the assay on NCI-H460 lung it was 42.9%; in the assay with HOP-92 NSCLC it was 60.3%. Moreover, the growth in the assay on NCI-H522 lung is 0.263% (active); in the assay on A549/ATCC NSCLC, 68.9%; with 786-0 renal, 50.9%; in the assay on COLO 205 colon, 101%.

With `COCOc1ccc2c(=O)c(C)c(C(=O)N[C@@H](Cc3ccccc3)C(O)C(=O)NCCc3ccc(OC)cc3)oc2c1` (stereo not given in full), the growth is 109% in the assay on NCI-H23 lung; 110% in the assay on NCI-H226 lung; 103% in the assay on NCI-H322M lung; 106% in the assay on HOP-62 NSCLC; 133% in the assay on NCI-H460 lung; 117% in the assay on HOP-92 NSCLC. In addition, the growth in the assay with NCI-H522 lung was 98.4%; in the assay with A549/ATCC NSCLC, 100%; in the assay on 786-0 renal, 106%; with COLO 205 colon, 139%.

Turning to `CN(C)CCCNC(=O)c1cc(NC(=O)c2cc(NC(=O)c3ccc(C#Cc4ccccc4)cc3)cn2C)cn1C`, the growth is -42.7% (active) in the assay with NCI-H23 lung; 4.56% (active) with NCI-H226 lung; 38.9% in the assay on NCI-H322M lung; 8.16% (active) with HOP-62 NSCLC; -28.9% (active) with NCI-H460 lung; -26% (active) with HOP-92 NSCLC. Moreover, the growth in the assay on NCI-H522 lung is -95.3% (active); in the assay with A549/ATCC NSCLC, -14.8% (active); in the assay with 786-0 renal, -86.9% (active); in the assay with COLO 205 colon, -74.9% (active).

For `O=C(COc1ccc(NC(=O)Nc2ccc(Cl)c(Cl)c2)cc1)N=Nc1c(O)[nH]c2ccc(Cl)cc12`, the growth in the assay with NCI-H23 lung was -19.5% (active); in the assay with NCI-H226 lung it was -42.8% (active); in the assay with NCI-H322M lung, -5.99% (active); in the assay on HOP-62 NSCLC it was -61.3% (active); in the assay on NCI-H460 lung, 14.1%; in the assay on HOP-92 NSCLC, -30.5% (active). Further, the growth in the assay with NCI-H522 lung was -55.8% (active); with A549/ATCC NSCLC it was -39.1% (active); in the assay with 786-0 renal, -52.5% (active); in the assay with COLO 205 colon it was -54.4% (active).

For `C(=C\c1cc(/C=C/c2ccccc2)c2ccccc2n1)/c1ccccc1`, the growth in the assay on NCI-H23 lung was 82.2%; with NCI-H226 lung it was 106%; with NCI-H322M lung, 120%; in the assay on HOP-62 NSCLC, 109%; in the assay with NCI-H460 lung it was 102%; with HOP-92 NSCLC it was 84%. Besides, the growth in the assay with NCI-H522 lung was 93.4%; in the assay with A549/ATCC NSCLC, 101%; with 786-0 renal it was 80.7%; in the assay on COLO 205 colon, 118%.

In the case of `CC12CC[C@@H]3[C@]4(C)COC(c5c(F)cccc5F)O[C@@H]4CC[C@@]3(C)[C@@H]1CC(C1=CCOC1=O)O2` (stereo not given in full), the growth in the assay on NCI-H23 lung is 62.1%; in the assay with NCI-H226 lung it was 63.6%; in the assay on NCI-H322M lung it was 79.9%; with HOP-62 NSCLC it was 56.2%; in the assay with NCI-H460 lung, 96.3%; with HOP-92 NSCLC, -3.83% (active). In addition, the growth is 55.4% in the assay on NCI-H522 lung, 70.3% with A549/ATCC NSCLC, 46.8% in the assay on 786-0 renal and 91.7% in the assay on COLO 205 colon.

Consider `C=C1CCC2C3(C)COC(c4cc(F)cc(F)c4)OC3CCC2(C)C1CC(O)C1=CCOC1=O` (stereo not given), for which the growth is 64.9% in the assay with NCI-H23 lung; 92.1% in the assay with NCI-H226 lung; 95% in the assay on NCI-H322M lung; 90.6% in the assay on HOP-62 NSCLC; 66.3% with NCI-H460 lung; 46.2% in the assay on HOP-92 NSCLC. Moreover, the growth in the assay with NCI-H522 lung is 11.9%; with A549/ATCC NSCLC, 75.2%; with 786-0 renal it was 30.3%; with COLO 205 colon it was 59.5%.

On to `NC(=S)Nc1cccc(NC(N)=S)c1`, for which the growth with NCI-H23 lung was 98.5%; with NCI-H226 lung, 98.1%; in the assay on NCI-H322M lung, 88.3%; with HOP-62 NSCLC, 119%; in the assay with NCI-H460 lung, 110%; in the assay with HOP-92 NSCLC, 105%. Moreover, the growth in the assay with NCI-H522 lung was 97.2%; in the assay on A549/ATCC NSCLC it was 93.9%; with 786-0 renal, 108%; with COLO 205 colon it was 137%.

For the compound `O=C1NC(=O)/C(=C/c2ccccc2OCc2cc3ccccc3nc2Cl)S1`, the growth with NCI-H23 lung was 68.8%; in the assay on NCI-H226 lung, 75.4%; with NCI-H322M lung it was 79.4%; in the assay with HOP-62 NSCLC, 33.6%; in the assay on NCI-H460 lung it was 91.9%; in the assay on HOP-92 NSCLC it was 56.8%. Further, the growth is 79.1% with NCI-H522 lung, 76.9% in the assay with A549/ATCC NSCLC, 78.2% with 786-0 renal and 117% in the assay with COLO 205 colon.
